Bioassay records (PubChem BioAssay)
Most compounds without a hit are left out; they make up all but 2.2% or so of the library.
HGIII-sPLA2 inh: Blocks human group III sPLA2 activity; 370,000 compounds, 0.56% hits; inhibition, % at 12.2 µM; QFRET BODIPY PC-A2 liposome hydrolysis, fluorescence; Q9NZ20;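 active means inhibition above mean plus 3 SD of compounds lying within the high and low control bounds, cut at about 19% in these data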
HTR5A ag: counter-screen for OPRM1-OPRD1 agonists: human HTR5A agonism | P47898 | HTR5A agonist assay, luminescence, cell-based | activation, % at 9.3 µM | 340,000 compounds, 0.61% hits | AID 504692; in the data active means activation mostly above about 9.5%, no sharp cut-off; inactive means mostly below about 7.6%
HTR5A inv ctr: counter-screen for OPRM1-OPRD1 inverse agonists: human HTR5A inverse agonism; P47898; HTR5A cell line, luminescence; inhibition, % at 9.3 µM; 340,000 compounds, 0.083% hits; in the data active means inhibition mostly above about 23%, no sharp cut-off; inactive means mostly below about 18%
OPRM1-OPRD1 ag: OPRM1-OPRD1 heterodimerization agonism | P35372+P41143 | cells, luminescence | activation, % at 9.3 µM | 340,000 compounds, 0.3% hits | AID 504326; in the data active means activation above about 18%
Target sequence (P35372 whole entry, looked up): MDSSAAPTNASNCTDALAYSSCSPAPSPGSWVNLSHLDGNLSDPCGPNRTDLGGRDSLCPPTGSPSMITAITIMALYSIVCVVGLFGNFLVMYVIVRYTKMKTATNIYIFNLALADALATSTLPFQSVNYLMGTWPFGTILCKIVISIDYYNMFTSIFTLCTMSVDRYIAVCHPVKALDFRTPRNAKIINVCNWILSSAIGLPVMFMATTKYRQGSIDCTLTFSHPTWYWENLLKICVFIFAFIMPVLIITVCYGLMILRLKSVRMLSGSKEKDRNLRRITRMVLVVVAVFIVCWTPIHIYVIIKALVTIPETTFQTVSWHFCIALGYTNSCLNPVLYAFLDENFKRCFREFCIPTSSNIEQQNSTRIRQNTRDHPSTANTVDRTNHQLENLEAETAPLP
Target sequence (P41143 whole entry, looked up): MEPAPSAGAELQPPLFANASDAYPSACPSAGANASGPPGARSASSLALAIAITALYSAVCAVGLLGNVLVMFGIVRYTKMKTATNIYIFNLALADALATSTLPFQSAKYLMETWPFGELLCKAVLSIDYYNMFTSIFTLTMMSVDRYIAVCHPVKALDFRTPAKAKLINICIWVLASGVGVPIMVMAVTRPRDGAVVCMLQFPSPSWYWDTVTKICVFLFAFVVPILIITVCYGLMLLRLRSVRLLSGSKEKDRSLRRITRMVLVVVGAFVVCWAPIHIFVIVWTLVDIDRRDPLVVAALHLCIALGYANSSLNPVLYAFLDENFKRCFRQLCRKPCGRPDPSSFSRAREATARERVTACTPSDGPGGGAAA
m5-HT2A agonist: mouse HTR2A agonism via beta-arrestin recruitment | CHO-K1 mHTR2A beta-arrestin complementation, luminescence; percent of 30 µM serotonin response | P35363 | activation, % at 7.6 µM | 360,000 compounds, 0.66% hits;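 active means activation above a run cutoff, the mean activation of all tested compounds plus 3 SD, cut at about 14% in these data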
OPRM1-OPRD1 inv: inverse agonist of human OPRM1-OPRD1 heterodimerization; P35372+P41143; cell-based MOR-DOR heterodimer luminescence, inverse agonism; inhibition, % at 9.3 µM; 340,000 compounds, 0.21% hits; in the data active means inhibition above about 22%, passing the limit was not always enough
sPLA2 confirm: human GIII-sPLA2 inhibition, confirmation; shares compounds with HGIII-sPLA2 inh; recombinant hGIII-sPLA2, BODIPY PC-A2 QFRET fluorescence; inhibition, % at 12.2 µM; 2,000 compounds, 34% hits;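 active means mean inhibition across triplicates above the hit cutoff set in the earlier primary screen, cut at about 19% in these data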
535nm interf: optically interferes with 535nm fluorescence in sPLA2 counter-screen. shares compounds with HGIII-sPLA2 inh. BODIPY FL product fluorescence interference, QFRET. inhibition, % at 12.2 µM. 2,000 compounds, 8.5% hits. AID 743282;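 active means average inhibition above the solvent-only control mean plus 3 SD, cut at about 6% in these data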
BODIPY interf DR: 535nm optical interference dose response, HGIII-sPLA2 counter-screen | 240 tested, under 10 active | AID 743455 | IC50, µM | BODIPY FL product fluorescence interference, cell-free | shares compounds with HGIII-sPLA2 inh;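 active means IC50 at or below 10 µM; inactive means IC50 above 10 µM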
A number is an active result; n = inactive; x = no result shown.

SMILES	HGIII-sPLA2 inh	HTR5A ag	HTR5A inv ctr	OPRM1-OPRD1 ag	m5-HT2A agonist	OPRM1-OPRD1 inv	sPLA2 confirm	535nm interf	others
COc1cccc(Nc2nc(C(N)c3ccccc3)cs2)n1 (stereo not given)	24	x	x	x	n	x	n	n
O=C(NNc1nc2cc3c(cc2s1)OCO3)c1ccc(F)cc1	23	n	n	n	n	n	38	n	BODIPY interf DR=n
CC(C)CNC(=O)CN(C)S(=O)(=O)c1ccc(F)cc1	22	n	n	n	n	n	n	n
CCN(CC)CCCOC(=O)C(c1ccccc1)c1ccccc1	n	n	n	n	n	n	x	x
CN1CCC(=NNC(=O)C(=O)NC(C)(C)C)CC1	22	n	n	n	n	n	n	n
CC(C)C[C@@H]1COc2cc(N3CCCC3)ccc2S(=O)(=O)N1	21	x	x	x	x	x	n	n
CCOC(=O)[C@@]12CCCC=C1N(CCc1ccc(Cl)cc1)C(=O)[C@H]2CC(=O)NCc1ccccc1	n	x	x	x	x	x	x	x
Cc1cc(C(=O)c2ccc(Cl)cc2)c(NC(=O)CCl)s1	19	n	n	n	n	n	n	n
O=C(CNc1cccc(Cl)c1)NNC(=S)NCc1ccccc1	27	n	n	n	n	n	32	n	BODIPY interf DR=n
C=CCNS(=O)(=O)c1ccc(OCC(=O)OC)cc1	24	n	n	n	n	n	n	n
O=C(NC(=S)NNC(=O)c1ccccc1O)c1cccnc1	33	n	n	n	n	n	n	n
CCCCn1c(-c2csc(CC)c2)n[nH]c1=S	20	n	n	n	n	n	25	n
Cn1c(CSCc2ccc(Cl)c(Cl)c2)n[nH]c1=S	n	n	n	n	n	n	x	x
CCOc1ccccc1N(CC(=O)Nc1ccc(S(=O)(=O)N2CCOCC2)cc1)S(=O)(=O)c1ccc(Cl)cc1	23	n	n	n	n	n	n	n
NC(Cc1ccc(C(F)(F)F)cc1)c1csc(Nc2cc(Oc3ccccc3)ncn2)n1 (stereo not given)	25	x	x	x	n	x	n	n
O=C(OCCN1CCN(C2CN(Cc3cn(Cc4ccccc4F)nn3)S(=O)(=O)C2)CC1)c1cc2ccccc2o1 (stereo not given)	n	x	x	x	x	x	x	x
O=S1(=O)c2ccc(Br)cc2OC[C@@H](Cc2ccccc2)N1Cc1cn(Cc2ccc(Cl)cc2)nn1	n	x	x	x	x	x	x	x
OC(CCN1CCC2CCC(C2)C1)c1ccc(Br)cc1 (stereo not given)	20	n	n	n	n	n	n	n
Cn1cnc(C(=O)NC2CCN(C(=O)OC(C)(C)C)CC2)c1C(=O)NC1CCN(C(=O)OC(C)(C)C)CC1	n	n	n	n	n	n	x	x
O=C(C=Cc1cccnc1)c1ccccc1	n	n	n	n	n	n	x	x
CCCCNC(=S)NNC(=O)c1ccc(Br)o1	30	n	n	n	n	n	31	n	BODIPY interf DR=n
O=C(NCCCc1ccccc1)OC1CC2CC1[C@H]1CCCCN1C2 (stereo not given in full)	n	x	x	x	x	x	x	x
CN(C)c1ccc(Nc2ccc([N+](=O)[O-])cn2)cc1	39	n	n	n	n	n	44	6.5
C=CCN1[C@H](C)COc2cccc(N3CCCC3)c2S1(=O)=O	n	x	x	x	x	x	x	x
O=C1c2ccccc2C(=O)c2c(NCCCN(CCO)CCO)cccc21	20	x	x	x	n	x	31	n	BODIPY interf DR=n
SMILES	HGIII-sPLA2 inh	HTR5A ag	HTR5A inv ctr	OPRM1-OPRD1 ag	m5-HT2A agonist	OPRM1-OPRD1 inv	sPLA2 confirm	535nm interf	others
Cc1cc(C)cc(C(=O)OCCN(C)C2CN(Cc3cn(Cc4cccc(F)c4)nn3)S(=O)(=O)C2)c1 (stereo not given)	n	x	x	x	x	x	x	x
C=CCNC(=S)NNC(=O)c1cccn(Cc2ccc(Cl)c(Cl)c2)c1=O	24.7	n	n	n	n	n	31.1	n	BODIPY interf DR=n
O=C1C2C3CC(C(Br)C3Br)C2C(=O)N1c1nccs1 (stereo not given)	n	x	x	x	n	x	x	x
O=[N+]([O-])c1ccccc1C(=Nc1ccccc1)c1c(O)cc(O)cc1O	26	x	x	x	n	x	n	n
CC(=O)Nc1ccccc1NC(=O)c1cccc2ccccc12	22.1	n	n	n	n	n	n	n
Fc1ccc(-[n+]2nc(Nc3ccccc3)sc2-c2c(Cl)cccc2Cl)cc1	n	n	n	n	n	n	x	x
CC(=O)C1(C(=O)NCc2ccccc2)CC(c2ccccc2C(F)(F)F)=NO1 (stereo not given)	n	x	x	x	x	x	x	x
CCc1ccc(CNCC(=O)N2CCC3(CC2)OCCO3)s1	n	x	x	x	x	x	x	x
